Results published in the supplement of paper PMC13380429.

System: Vero E6 infected with SARS-CoV-2
Experiment: inhibition of SARS-CoV-2 cytopathic effect; higher = more antiviral protection, active = above 15
Conditions: 48 h

Measured: inhibition of SARS-CoV-2 cytopathic effect

Cc1cc(OCCCS(C)(=O)=O)cc(C)c1-c1cccc(COc2ccc3c(c2)OC[C@H]3CC(=O)O)c1
inactive: 1 nM -1.83% | 8.33 nM 0.64% | 100 nM -0.31% | 833.33 nM 3.74% | 10000 nM 2.41%

COc1cc(/C=C/C(=O)O)ccc1O [ferulic-acid]
inactive: 1 nM 2.44% | 8.33 nM -0.76% | 100 nM -1.01% | 833.33 nM 3% | 10000 nM -0.17%

CN(C)CCCCC(=O)Nc1ccc(NC(=S)NC(=O)c2ccc(C(C)(C)C)cc2)cc1 [tenovin-6]
inactive: 1 nM -2.53% | 8.33 nM 0.01% | 100 nM -0.72% | 833.33 nM 4.3%
active: 10000 nM 18%

Oc1nc(O)c2nc(O)[nH]c2n1 [uric-acid]
inactive: 1 nM -0.34% | 8.33 nM 0.2% | 100 nM -1.96% | 833.33 nM -1.44% | 10000 nM -0.42%

CC[C@H]1OC(=O)[C@@](C)(F)C(=O)[C@H](C)[C@@H](O[C@@H]2O[C@H](C)C[C@H](N(C)C)[C@H]2O)[C@](C)(OC)C[C@@H](C)C(=O)[C@H](C)[C@H]2N(CCCCn3cc(-c4cccc(N)c4)nn3)C(=O)O[C@]12C [solithromycin]
inactive: 1 nM 0.98% | 8.33 nM 0.59% | 100 nM 0.05% | 833.33 nM -0.9% | 10000 nM -4.38%

CC(C)(Oc1ccc(Cl)cc1)C(=O)OCCOC(=O)c1cccnc1 [etofibrate]
inactive: 1 nM 0.78% | 8.33 nM 2.82% | 100 nM 0.41% | 833.33 nM 0.22% | 10000 nM -10.1%

Cn1c(=O)c2c(ncn2CCO)n(C)c1=O [etofylline]
inactive: 1 nM 0.6% | 8.33 nM 0.32% | 100 nM -0.66% | 833.33 nM -1.82% | 10000 nM -1.01%

Cn1ccc2cc(NC(=O)Nc3cccnc3)ccc21
inactive: 1 nM -1.98% | 8.33 nM -2.46% | 100 nM 0.51% | 833.33 nM -1.88% | 10000 nM 1.94%

COc1cc([S+](C)[O-])ccc1-c1nc2cccnc2[nH]1 (stereo not given) [sulmazole]
inactive: 1 nM -0.6% | 8.33 nM 3.93% | 100 nM 0.23% | 833.33 nM -1.34% | 10000 nM -0.68%

CC#C[C@]1(O)CC[C@H]2[C@@H]3CCC4=CC(=O)CCC4=C3[C@@H](c3ccc(N(C)C)cc3)C[C@@]21C [mifepristone]
inactive: 1 nM -1.56% | 8.33 nM 0.62% | 100 nM 3.53% | 833.33 nM -4.55% | 10000 nM 8.14%

Cc1ccc2c(c1)=C(c1ccccc1)C(C1=NN(C(=O)CCC(=O)O)C(c3ccc(Br)cc3)C1)C(=O)N=2 (stereo not given)
inactive: 1 nM -0.42% | 8.33 nM -0.1% | 100 nM 2.84% | 833.33 nM 3.61% | 10000 nM 0.79%

CN1C(C(=O)Nc2ccccn2)=C(O)c2ccccc2S1(=O)=O [piroxicam]
inactive: 1 nM 0.3% | 8.33 nM -0.73% | 100 nM 0.15% | 833.33 nM 0.8% | 10000 nM 1.41%

CC1(C)CC(O)CC(C)(C)N1[O] [tempol]
inactive: 1 nM 9.35% | 8.33 nM 1.45% | 100 nM -0.66% | 833.33 nM 1.43% | 10000 nM 1.53%

CS(=O)(=O)N(Cc1ccco1)C[C@@H](O)Cn1c2ccccc2c2ccccc21
inactive: 1 nM 3.16% | 8.33 nM 2.61% | 100 nM -0.72% | 833.33 nM 0.77% | 10000 nM 9.76%

N[C@@H]1CN(c2c(F)cc3c(=O)c(C(=O)O)cn([C@@H]4C[C@@H]4F)c3c2Cl)CC12CC2 [sitafloxacin]
inactive: 1 nM -0.69% | 8.33 nM -3.2% | 100 nM -0.99% | 833.33 nM -1.2% | 10000 nM 5.19%

CCCCC[C@H](O)/C=C/[C@H]1[C@H](O)CC(=O)[C@@H]1C/C=C\CCCC(=O)O [dinoprostone]
inactive: 1 nM -2.72% | 8.33 nM 0.16% | 100 nM -4.2% | 833.33 nM 0.3% | 10000 nM 0.05%

COc1ccc(CNCc2cccc3ccccc23)cc1
inactive: 1 nM -2.74% | 8.33 nM -2.35% | 100 nM -0.58% | 833.33 nM -2.06% | 10000 nM -0.83%

Cc1nc(C)c(Cl)c(O)c1Cl [clopidol]
inactive: 1 nM -2.81% | 8.33 nM -1.24% | 100 nM 1.07% | 833.33 nM 0.96% | 10000 nM 1.78%

O=C(O)CCC(=O)OC[C@@H](NC(=O)C(Cl)Cl)[C@H](O)c1ccc([N+](=O)[O-])cc1 [chloramphenicol-sodium-succinate]
inactive: 1 nM 3.1% | 8.33 nM -0.01% | 100 nM 2.32% | 833.33 nM 3.18% | 10000 nM 1.6%

Cc1nc2sccn2c(=O)c1CCN1CCC(=C(c2ccccc2)c2ccc(F)cc2)CC1
inactive: 1 nM 1.18% | 8.33 nM -2.89% | 100 nM 0.46% | 833.33 nM 2.57% | 10000 nM 1.02%

CCCSc1ccc2[nH]c(NC(=O)OC)nc2c1 [albendazole]
inactive: 1 nM 3.38% | 8.33 nM -0.38% | 100 nM -0.24% | 833.33 nM -0.32% | 10000 nM 2.97%

C/C(=C\CNc1ncnc2[nH]cnc12)CO [zeatin]
inactive: 1 nM -3.72% | 8.33 nM -2.49% | 100 nM -0.97% | 833.33 nM 0.86% | 10000 nM -1.15%

CCO/N=C(\C(=O)N[C@@H]1C(=O)N2C(C(=O)[O-])=C(Sc3nc(-c4cc[n+](C)cc4)cs3)CS[C@H]12)c1nsc(NP(=O)(O)O)n1 [ceftaroline-fosamil]
inactive: 1 nM 3.38% | 8.33 nM 2.02% | 100 nM 4.54% | 833.33 nM 4.34% | 10000 nM 3.55%

[Cl][Ti][Cl].c1cc[cH-]c1.c1cc[cH-]c1 [titanocene-dichloride]
inactive: 1 nM 3.56% | 8.33 nM -0.14% | 100 nM 1.81% | 833.33 nM -1.85% | 10000 nM 0.26%

Cn1cc(-c2ccc(S(=O)(=O)n3ccc(/C=C/C(=O)Nc4ccccc4N)c3)cc2)cn1
inactive: 1 nM -0.95% | 8.33 nM 1.05% | 100 nM -0.51% | 833.33 nM -4.65% | 10000 nM -1.31%

CN(C)CCN(Cc1ccccc1)c1ccccn1 [tripelennamine]
inactive: 1 nM 1.72% | 8.33 nM 2.84% | 100 nM 0.58% | 833.33 nM -0.69% | 10000 nM -1.94%

CC(=O)N[C@H]1[C@H]([C@H](O)[C@H](O)CO)OC(O)(C(=O)O)C[C@@H]1O (mixture of isomers) [aceneuramic-acid]
inactive: 1 nM -6.31% | 8.33 nM 1.91% | 100 nM -1.39% | 833.33 nM -2.36% | 10000 nM -0.15%

Oc1c(Cl)cc(Cl)cc1Sc1cc(Cl)cc(Cl)c1O [bithionol]
inactive: 1 nM 0.29% | 8.33 nM 0.59% | 100 nM -0.92% | 833.33 nM -0.55% | 10000 nM 2.32%

Nc1ccn([C@@H]2CS[C@H](CO)O2)c(=O)n1 [lamivudine]
inactive: 1 nM -0.38% | 8.33 nM 0.6% | 100 nM -0.56% | 833.33 nM -0.22% | 10000 nM 4.96%

COc1ccc(CCO[C@@H]2CCCC[C@H]2N2CC[C@@H](O)C2)cc1OC [vernakalant]
inactive: 1 nM -0.46% | 8.33 nM 0.39% | 100 nM -0.75% | 833.33 nM 1.67% | 10000 nM -1.63%

Oc1ccc2c3c1O[C@H]1c4c(c5ccccc5n4Cc4ccccc4)C[C@@]4(O)[C@@H](C2)N(CC2CC2)CC[C@]314 [N-benzylnaltrindole]
active: 10000 nM 34%
inactive: 1 nM 0.62% | 8.33 nM 0.67% | 100 nM 2.73% | 833.33 nM -0.06%

C[C@]1(Cn2ccnn2)[C@H](C(=O)O)N2C(=O)C[C@H]2S1(=O)=O [tazobactam]
inactive: 1 nM 0.92% | 8.33 nM -1.48% | 100 nM 2.92% | 833.33 nM 0.65% | 10000 nM 2.47%

CC(C)[C@@H]1C(=O)N(S(C)(=O)=O)[C@@H]2CCN(C(=O)/C=C/CN3CCCCC3)[C@H]21
inactive: 1 nM -0.03% | 8.33 nM -1.45% | 100 nM 1.05% | 833.33 nM -0.28% | 10000 nM 0.66%

COc1ccc2nc3c(c(N)c2c1)CCCC3 [7-methoxytacrine]
inactive: 1 nM 0.9% | 8.33 nM 2.7% | 100 nM 0.06% | 833.33 nM 4.86% | 10000 nM 4.52%

CNC1CC(N)C(O)C(OC2OC(CO)C(O)C3OC4(OC(C(N)CO)C(O)C(O)C4O)OC23)C1O (stereo not given) [Hygromycin B]
inactive: 1 nM -0.42% | 8.33 nM -1.63% | 100 nM -0.49% | 833.33 nM -1.13% | 10000 nM 1.46%

COc1cc2nc(N3CCN(C(=O)c4ccco4)CC3)nc(N)c2cc1OC [prazosin]
inactive: 1 nM 0.79% | 8.33 nM -8.02% | 100 nM -0.93% | 833.33 nM -1.57% | 10000 nM 1.13%

Cc1ccc(-c2nn(C(C)(C)CNC(=O)c3ncccc3C)c3ncnc(N)c23)cc1 [WEHI-345-analog]
inactive: 1 nM 0.48% | 8.33 nM 1.39% | 100 nM -0.26% | 833.33 nM 0.47% | 10000 nM -2.28%

O=C(Nc1cc(C(F)(F)F)cc(C(F)(F)F)c1)c1cnc(Cl)nc1C(F)(F)F
inactive: 1 nM 0.53% | 8.33 nM -0.29% | 100 nM 0.4% | 833.33 nM -4.18% | 10000 nM -13.9%
